Experimental data as given in PubChem BioAssay (NCATS).
“And” between values parts separate entries of the source, which are not always exact repeats. Equal entries are not always repeated. A number with no mark means an inactive call. Inconclusive results are not listed. The source made the active and inactive calls. Calls follow the shape of the dose curve; as a rule, active = well fitted curve in the direction sought with a large enough effect; inconclusive = small, poorly fitted or top-dose-only effect, or another doubt; inactive = no such curve, though single readings can be large or run the other way.

Target: Hexokinase-4 (Homo sapiens) + Glucokinase regulatory protein (Homo sapiens) (UniProt P35557+Q14397)
Sequence (P35557 whole entry, looked up): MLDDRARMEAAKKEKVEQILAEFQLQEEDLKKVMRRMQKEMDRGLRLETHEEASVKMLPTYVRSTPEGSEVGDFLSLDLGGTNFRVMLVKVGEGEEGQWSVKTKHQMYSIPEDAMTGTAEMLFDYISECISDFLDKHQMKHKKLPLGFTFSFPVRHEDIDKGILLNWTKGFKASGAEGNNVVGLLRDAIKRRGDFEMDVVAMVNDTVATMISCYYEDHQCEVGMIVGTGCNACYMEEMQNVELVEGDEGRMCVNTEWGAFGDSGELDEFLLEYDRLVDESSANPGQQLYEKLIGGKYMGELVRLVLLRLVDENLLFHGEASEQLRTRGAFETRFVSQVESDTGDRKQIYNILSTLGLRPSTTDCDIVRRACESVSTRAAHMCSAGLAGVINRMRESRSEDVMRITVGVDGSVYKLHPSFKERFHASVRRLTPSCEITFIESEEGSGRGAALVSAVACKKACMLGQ
Sequence (Q14397 whole entry, looked up): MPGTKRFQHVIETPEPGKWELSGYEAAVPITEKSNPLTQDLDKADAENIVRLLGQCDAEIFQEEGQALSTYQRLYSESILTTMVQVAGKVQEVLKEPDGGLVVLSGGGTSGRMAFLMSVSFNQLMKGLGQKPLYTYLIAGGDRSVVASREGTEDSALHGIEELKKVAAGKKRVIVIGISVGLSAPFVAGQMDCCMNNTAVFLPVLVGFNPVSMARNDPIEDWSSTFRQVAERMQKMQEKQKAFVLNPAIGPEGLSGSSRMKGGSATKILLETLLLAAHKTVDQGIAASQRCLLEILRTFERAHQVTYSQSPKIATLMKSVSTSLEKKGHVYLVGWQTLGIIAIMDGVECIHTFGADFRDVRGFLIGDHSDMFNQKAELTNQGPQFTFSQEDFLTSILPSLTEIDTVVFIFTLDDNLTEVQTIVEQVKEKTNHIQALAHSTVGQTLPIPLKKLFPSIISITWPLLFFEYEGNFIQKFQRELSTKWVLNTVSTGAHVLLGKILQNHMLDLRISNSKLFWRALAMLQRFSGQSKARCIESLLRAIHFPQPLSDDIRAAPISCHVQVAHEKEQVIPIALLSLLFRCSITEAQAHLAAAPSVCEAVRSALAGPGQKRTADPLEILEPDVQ
Assay: qHTS assay for inhibitors of recombinant human GCK-GKRP interaction: HTRF assay (AID 743207);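 also: 0% = DMSO with GCK present and -100% = DMSO wells lacking GCK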
Settings: recombinant GCK-GKRP HTRF binding, 60 min; series mostly up to 57.5 µM
Method in brief: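 Steps: dispense GCK–GKRP complex (5 nM each, GST- and FLAG-tagged) with 2 uM S6P; pin in compounds; add XL665/Eu-cryptate-labelled antibodies; incubate 60 min at room temperature; read time-resolved FRET at 665 and 615 nm.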

Q: With CCCN(CCC)C1CCc2ccc(O)cc2C1 (stereo not given) as the compound, how does the outcome read?
A: inactive

Q: Which outcome does the source give for S=C(NC1CCCCC1)N1CCC(c2cnc[nH]2)CC1 here?
A: inactive

Q: With O=C(Cc1ccc(Cl)c(Cl)c1)N1CCCCC1CN1CCCC1 (stereo not given) as the compound, how does the outcome read?
A: inactive

Q: Which outcome does the source give for CC(=O)[C@H]1CCC2C3CC[C@H]4C[C@H](O)CC[C@]4(C)C3CC[C@@]21C (stereo not given in full) here?
A: inactive

Q: For NC(=O)CN1CC(O)CC1=O (stereo not given), which outcome is on record?
A: inactive

Q: Which outcome does the source give for CN1C2CCC1CC(OC(=O)c1cc(Cl)cc(Cl)c1)C2 (stereo not given) here?
A: inactive

Q: For CNCCc1c[nH]c2ccc(O)cc12, which outcome is on record?
A: inactive

Q: With O=C(O)Cc1cnc[nH]1 as the compound, how does the outcome read?
A: inactive

Q: With C#CCOC(=O)C1=CCCN(C)C1 as the compound, how does the outcome read?
A: inactive

Q: With NCCc1c[nH]c2ccc(O)cc12 as the compound, how does the outcome read?
A: inactive

Q: For c1ccc2sc(C3(N4CCCCC4)CCCCC3)cc2c1, which outcome is on record?
A: inactive

Tested on: not listed separately
Assay: qHTS Assay for Identifying Gametocytocidal Compounds (AID 743244);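 also: % is scaled to controls: 0 for no effect and ±100 for the full control effect; actives lower the fluorescent signal which means gametocytes are killed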
Settings: P. falciparum 3D7 stage III-V gametocytes, alamarBlue, 72 h; max response: active compounds read low
Method in brief: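 A resazurin-based viability read-out was applied to mature P. falciparum gametocytes: 72 h compound treatment, then 24 h dye incubation, with falling fluorescence signalling gametocytocidal effect.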

Q: Which max response does the source give for CCCN1CCC[C@H](c2cccc(O)c2)C1 here?
A: -8.29% and 20.7%

Q: Which max response does the source give for Cc1nccc2c1[nH]c1ccccc12 here?
A: 22.2%

Q: With CC(C)Oc1cccnc1N(C)C1CCN(Cc2ccccc2)CC1 as the compound, how does the max response read?
A: -6.11%

Q: With C[N+]1(C)C2CCC1CC(OC(=O)C(CO)c1ccccc1)C2 (stereo not given) as the compound, how does the max response read?
A: 23.1% and 28.3%

Q: For CC(C)NC(C)Cc1ccc(I)cc1 (stereo not given), which max response is on record?
A: 8.77%

Q: With O=C1CCCN1CC#CCN1CCCC1 as the compound, how does the max response read?
A: 30.9%

Q: With CC(=O)NCCc1c[nH]c2ccccc12 as the compound, how does the max response read?
A: 17.3%

Q: Which max response does the source give for CS(=N)(=O)CC[C@H](N)C(=O)O (stereo not given in full) here?
A: -10.6%

Q: For NC(CP(=O)(O)O)C(=O)O (stereo not given), which max response is on record?
A: 4%

Q: For NC(N)=NOCCC(N)C(=O)O (stereo not given), which max response is on record?
A: 10.4%

Q: With NCCc1c[nH]c2ccccc12 as the compound, how does the max response read?
A: 11%

Q: For C[C@@H]1O[C@H](C[N+](C)(C)C)C[C@H]1O, which max response is on record?
A: 7.91%

Q: Which max response does the source give for NC(=NCCC[C@H](N)C(=O)O)N[N+](=O)[O-] here?
A: 11.8%

Q: Which max response does the source give for CCCN1CCO[C@@H]2c3cc(O)ccc3OC[C@H]21 here?
A: -5.59% and 5.71%

Q: For CCCN(CCC)C1CCc2ccc(O)cc2C1 (stereo not given), which max response is on record?
A: 6.52%

Q: With CC(=O)[C@H]1CCC2C3CC[C@H]4C[C@H](O)CC[C@]4(C)C3CC[C@@]21C (stereo not given in full) as the compound, how does the max response read?
A: 27.5%

Q: Which max response does the source give for O=C(O)Cc1cnc[nH]1 here?
A: 3.18%

Q: For NCCc1c[nH]c2ccc(O)cc12, which max response is on record?
A: 9.61%

Q: For c1ccc2sc(C3(N4CCCCC4)CCCCC3)cc2c1, which max response is on record?
A: 6.13%
